This is part of a sample that, as a whole, favours compounds with a hit. Of some 83,000 tested, about 20% had one in any assay.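 Interpretation: 100, growth as untreated; towards 0, rising growth inhibition; 0, no net growth; 0 to -100, cell death. Compounds scoring below 10 were considered active.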 Activity calls are given as the source filed them.
System: HL-60(TB) leukemia
Experiment: NCI-60 one-dose screen, 48 h (100 = growth as untreated, 0 = no growth, -100 = all killed)
Conditions: 10 µM unless noted

| Structure (SMILES) | growth |
| --- | --- |
| C=C(C)[C@@H]1CC[C@]2(C)[C@H](CC=C3[C@@H]4C[C@](C)(C(=O)N5CCN(C)CC5)CC[C@]4(C)CC[C@]32C)[C@@]1(C)CCC#N | 22.6% (inactive) |
| Cc1ccc(C(=O)CC(=O)C(F)(F)C(F)(F)C(F)(F)F)s1 | 101% (inactive) |
| c1ccc(-c2n[nH]c(-c3ccccn3)n2)nc1 | 105% (inactive) |
| c1coc(CNc2c3ccccc3nc3ccccc23)c1 | 93% (inactive) |
| CCCCn1c(C)nc2cc(Nc3nc(N4CCCCC4)nc4nc[nH]c34)ccc21 | 78.4% (inactive) |
| O=C(Nc1ccc(OS(=O)(=O)c2ccc(F)cc2)cc1)C12CC3CC(CC(C3)C1)C2 | 52.7% (inactive) |
| O=S(=O)(NCCNc1cc(-c2cn(-c3ccccc3)nc2-c2cccc(O)c2)ccn1)c1ccc(F)cc1 | 6.88% (active) |
| Nc1cc(Br)cc2c1[nH]c(=O)c1ccccc12 | 91.6% (inactive) |
| Cc1ccc(OC(=O)c2ccccc2)cc1 | 103% (inactive) |
| COc1ccc(-c2ccc(-c3ccc(C(=N)N)cn3)o2)cc1Cl | -59.5% (active) |
| C#CCn1cc(C=C2C(=O)N(C)C(=O)N(C)C2=O)c2cc(Cl)ccc21 | 105% (inactive) |
| COc1nc(N)nc(-n2c(-c3ccc(C)cc3)nc3ccccc32)c1NCc1ccc(C)cc1 | 101% (inactive) |
| Cn1ccnc1C(=O)/C=C/c1ccc(CC(=O)Nc2ccccc2)cc1 | -27.2% (active) |
| O=C(/C=C/c1ccc([N+](=O)[O-])cc1)c1ccc2c3c(cccc13)CC2 | 14.4% (inactive) |
| CCOC(=O)c1c(C)n(-c2ccc(Cl)cc2)c2ccc(OC(=O)/C=C/c3ccccc3)cc12 | 57.1% (inactive) |
| Cc1cc2c(c(C)n1)CN(C(=O)Nc1nc(-c3cncs3)ccc1N)C2 | 139% (inactive) |
| CC/C(=C(/c1ccc(OCCN(C)C)cc1)c1ccc(OC(=O)CCC(=O)c2c(C)[nH]c(/C=C3\N=C(c4ccc[nH]4)C=C3OC)c2C)cc1)c1ccccc1 | 24.2% (inactive) |
| Cc1cc(Cl)ccc1Nc1nc(C(F)(F)F)ccc1C(=O)N/N=C/c1ccc(Cl)cc1 | -33.8% (active) |
| COc1ccc(-c2cc(-c3ccccc3)nc(SCCCC(=O)NO)n2)cc1OC | -12.2% (active) |
| CCN1C(=O)N(CC)C2C1NN=c1s/c(=C3\C(=O)N(CCC(C)C)c4ccccc43)c(=O)n12 (stereo not drawn) | -38.2% (active) |
| CCOC(=O)c1cc(C(=O)c2cc(OC)c(OC)c(OC)c2)n2ccccc12 | -24.6% (active) |
| C=C(C[n+]1ccccc1)[C@@H]1CC[C@]2(C(=O)OC)CC[C@]3(C)[C@H](CC[C@@H]4[C@@]5(C)CCC(=O)C(C)(C)[C@@H]5CC[C@]43C)[C@@H]12 | 58% (inactive) |
| COc1cccc(-c2nn(-c3ccccc3)cc2-c2ccnc(NCCCNS(=O)(=O)c3ccc(Cl)cc3)c2)c1 | 40% (inactive) |
| COc1ccc(-c2cc(-c3cccs3)n(N=O)c(=O)c2C#N)cc1 | 94.7% (inactive) |
| CN(C)c1ccc(-c2c(C#N)c(N)n3nc(N)c(C#N)c3c2C#N)cc1 | 95.7% (inactive) |
| Cc1c(/C=C/[N+](=O)[O-])ccc2c1[nH]c1ccccc12 | 67.3% (inactive) |
| Cc1nn(-c2ccccc2)c2c1N=c1s/c(=C\c3cn(-c4ccccc4)nc3-c3ccc(Cl)cc3)c(=O)n1C(C)N2 (stereo not drawn) | 78.5% (inactive) |
| COc1ccc2c3c(ccc2c1)C(=O)/C(=C\O)CC3 | 75.1% (inactive) |
